Assay [1] relates to transactivating tegument protein VP16 (Human herpesvirus 1). In words: VP16 transactivation reporter inhibitors, counter-screen for SRC2 inhibitor project, cell-based, luminescence, single concentration (AID 652007). The settings on record: cell-based VP16 transactivation luciferase reporter, at 8.9 µM, hits give high values.
The target of assay [2] is Nuclear receptor coactivator 2 (Homo sapiens) (UniProt Q15596). Briefly: SRC2 coactivator transcriptional activity inhibitors, confirmation, cell-based, luminescence, HEK293, triplicate (AID 652008;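 active = mean inhibition above 46.5%, the solvent-only control mean plus 3 SD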;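 also: 0% = DMSO-treated cells and 100% = Gossypol at 36 µM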). The settings on record: HEK293 GAL4-SRC2 luciferase reporter, at 8.9 µM, hits give high values.
Sequence of Nuclear receptor coactivator 2 (Homo sapiens) (Q15596 whole entry, looked up, the tested form may be a part): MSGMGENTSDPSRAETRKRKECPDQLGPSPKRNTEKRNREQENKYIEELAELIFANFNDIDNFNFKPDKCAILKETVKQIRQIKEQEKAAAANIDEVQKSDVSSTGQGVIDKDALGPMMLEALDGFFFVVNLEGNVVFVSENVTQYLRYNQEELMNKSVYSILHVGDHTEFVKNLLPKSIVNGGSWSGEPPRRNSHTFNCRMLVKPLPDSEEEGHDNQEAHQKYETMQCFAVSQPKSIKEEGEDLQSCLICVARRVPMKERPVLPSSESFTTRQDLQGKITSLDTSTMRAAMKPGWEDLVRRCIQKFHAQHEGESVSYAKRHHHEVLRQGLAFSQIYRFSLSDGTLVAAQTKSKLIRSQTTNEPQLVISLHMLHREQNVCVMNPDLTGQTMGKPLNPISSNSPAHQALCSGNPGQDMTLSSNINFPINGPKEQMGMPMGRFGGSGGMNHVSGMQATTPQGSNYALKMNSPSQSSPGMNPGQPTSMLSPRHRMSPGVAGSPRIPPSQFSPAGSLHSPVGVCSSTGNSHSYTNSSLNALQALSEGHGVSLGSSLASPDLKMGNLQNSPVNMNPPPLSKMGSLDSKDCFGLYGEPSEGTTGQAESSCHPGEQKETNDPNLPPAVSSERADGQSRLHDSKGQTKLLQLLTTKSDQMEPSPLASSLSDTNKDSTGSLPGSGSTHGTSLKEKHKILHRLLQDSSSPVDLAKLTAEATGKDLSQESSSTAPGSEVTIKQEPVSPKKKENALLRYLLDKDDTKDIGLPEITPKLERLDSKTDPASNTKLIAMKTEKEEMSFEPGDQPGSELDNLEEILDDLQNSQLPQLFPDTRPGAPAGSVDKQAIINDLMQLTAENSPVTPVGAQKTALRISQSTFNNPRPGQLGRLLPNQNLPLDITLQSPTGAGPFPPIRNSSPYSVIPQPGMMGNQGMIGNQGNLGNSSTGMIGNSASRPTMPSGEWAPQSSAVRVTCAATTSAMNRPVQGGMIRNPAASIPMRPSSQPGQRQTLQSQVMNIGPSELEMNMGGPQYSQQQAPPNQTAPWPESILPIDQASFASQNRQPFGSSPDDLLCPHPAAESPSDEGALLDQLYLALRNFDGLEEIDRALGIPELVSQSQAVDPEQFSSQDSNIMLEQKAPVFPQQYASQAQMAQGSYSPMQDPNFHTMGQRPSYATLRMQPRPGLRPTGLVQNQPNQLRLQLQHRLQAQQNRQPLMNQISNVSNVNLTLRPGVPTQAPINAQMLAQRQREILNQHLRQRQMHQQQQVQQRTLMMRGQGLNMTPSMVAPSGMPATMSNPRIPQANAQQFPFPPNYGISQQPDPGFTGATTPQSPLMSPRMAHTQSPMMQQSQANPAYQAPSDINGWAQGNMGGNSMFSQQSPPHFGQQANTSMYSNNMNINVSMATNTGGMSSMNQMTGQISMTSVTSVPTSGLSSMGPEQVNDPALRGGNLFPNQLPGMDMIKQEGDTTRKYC

Values without a mark were called inactive. Rule as the data show it, unless noted: active = inhibition above about 36%; inactive = the rest.

`Cc1ccc2c(c1)COc1c3ccc(C(=O)O)cc3nn1-2`: the inhibition in assay [1] was -24.7%; in assay [2], -1.87%.

With `Cc1cc(F)ccc1NC(=O)CCc1c(C)nn(-c2ccc(N3CCCCC3)nn2)c1C`, the inhibition was -53% in assay [1] and 3.56% in assay [2].

For `COc1cc(Nc2nc(-c3ccccc3)c3cc(C)ccc3n2)cc(OC)c1OC`, the inhibition in assay [1] was 6.86%; in assay [2], 10.7%.

As to `CCOC(=O)Cn1c(=O)c2c(nc(N3CCCCC3)n2Cc2ccccc2)n(C)c1=O`, the inhibition in assay [1] was -5.76%; in assay [2], 4.93%.

Turning to `Cc1nc2scc(C)n2c(=O)c1S(=O)(=O)Nc1ccc(OC(F)(F)F)cc1`, the inhibition was -5.83% in assay [1] and 6.78% in assay [2].

As for `CC(C)N(Cc1ccccc1)C(=S)NCc1ccccc1`, the inhibition was -3.69% in assay [1] and -6.45% in assay [2].

Take `CC(OC(=O)C1=COCCO1)C(=O)Nc1ccc(Cl)cn1` (stereo not drawn): the inhibition is -6.28% in assay [1] and -20.4% in assay [2].

As to `CCOc1ccccc1OCCCCOc1ccccc1F`, the inhibition in assay [1] was -9.29%; in assay [2] it was -12.6%.

On to `C/C(CC(=O)NC1C2CC3CC(C2)CC1C3)=N\NC(=O)Cc1cccs1` (stereo not drawn), for which the inhibition was -16.1% in assay [1] and -8.93% in assay [2].

As for `CCOC(=O)C1CCCN(C(=O)CCNS(=O)(=O)c2ccc(Br)cc2)C1` (stereo not drawn), the inhibition is 10.6% in assay [1] and -4.97% in assay [2].

In the case of `CC(C)(C)c1ccc(OCC(O)CSc2ncn[nH]2)cc1` (stereo not drawn), the inhibition in assay [1] was 0.7%; in assay [2] it was 14.2%.

On to `C=CS(=O)(=O)N(Cc1nnn(Cc2ccccc2)c1Br)[C@H](C(=O)OC)C(C)C`, for which the inhibition in assay [1] was 18.8%; in assay [2] it was 27.4%.

In the case of `CC(C)c1ccc(/C=C/C(=O)N2CCCCCC2)cc1`, the inhibition in assay [1] was -73.2%; in assay [2], -26%.

For the compound `O=C(CCCN1C(=O)/C(=C/c2ccccc2Cl)SC1=S)NCCCN1CCOCC1`, the inhibition in assay [1] is 33.6%; in assay [2] it was 45.9%.

(Values after PubChem BioAssay.)
